Experiment [1] deals with Plasmodium falciparum Sir2 (PF13_0152, Sir2A). Kind of experiment: Plasmodium falciparum Sir2A binding compounds – biochemical, small-molecule microarray, 635 nm fluorescence, primary screen (AID 1098).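 Note: score merges spot fluorescence intensity with its signal-to-noise ratio.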 The following applies: fluorescence 635 nm, higher = more signal.
Experiment [2] can be described thus: probe aDKK1 binding to arrayed compounds – biochemical, biotinylated probe, 635/667 nm fluorescence, primary screen (AID 1099).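 Note: score merges 667nm spot fluorescence with signal to noise across triplicate slides.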 The following applies: small-molecule microarray, higher = more signal.
Experiment [3] is described as follows: probe aCHRDL2 binding to arrayed compounds – biochemical, biotinylated probe, 635/667 nm fluorescence, primary screen (AID 1100). As to conditions: small-molecule microarray, higher = more signal.
Experiment [4] is described as follows: change in splice reporter luminescence, either direction, cell-based, HEK293, spliceosome inhibition project, primary screen (AID 1101).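 Note: HEK293 cells carrying a splicing-competent luciferase reporter gene; test concentration not given here.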 As to conditions: HEK293 splicing luciferase reporter, 24 h, higher = more signal, called active from +8 up or from −8 down. On the technique in general: In a reporter assay the amount or activity of a reporter protein is the signal.

For experiment [5], the target named is Fibroblast growth factor 10 (Homo sapiens) (UniProt O15520). The experiment is described as follows: compounds binding fibroblast growth factor 10 – biochemical, small-molecule microarray, 635 nm fluorescence, primary screen (AID 1102). The following applies: FGF10 binding, fluorescence 635 nm, higher = more signal.
The test system of experiment [6] is glycogen synthase kinase-3 (GSK3A per assay name; protocol says GSK3B). The experiment is described as follows: compounds binding glycogen synthase kinase-3 – biochemical, small-molecule microarray, 635 nm fluorescence, GSK3A, primary screen (AID 1103). Note: the record names both GSK3A and GSK3B. The following applies: fluorescence 635 nm, higher = more signal.
Experiment [7] has as its target Epidermal growth factor receptor (Homo sapiens) (UniProt P00533). The experiment is described as follows: compounds binding epidermal growth factor receptor – biochemical, small-molecule microarray, 635 nm fluorescence, primary screen (AID 1104).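 Note: score merges 667 nm emission intensity with spot signal to noise over triplicate slides.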 The following applies: EGFR binding, higher = more signal.
The target in experiment [8] is Follistatin-related protein 3 (Homo sapiens) (UniProt O95633). The experiment is described as follows: compounds binding follistatin-related protein 3 – biochemical, small-molecule microarray, 635 nm fluorescence, primary screen (AID 1105).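 Note: score merges emission near 667 nm and signal to noise per printed spot across three slides.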 The following applies: FSTL3 binding, higher = more signal.
For experiment [9], the target named is Dickkopf-related protein 1 (Homo sapiens) (UniProt O94907). Kind of experiment: small molecules binding DKK1 protein – biochemical, small-molecule microarray, 635 nm fluorescence scan, primary screen (AID 1106).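 Note: score merges emission near 667 nm with signal to noise over three replicate slides.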 As to conditions: higher = more signal.
The test system of experiment [10] is Inhibin beta A chain (activin A). The experiment is described as follows: small molecules binding activin A – biochemical, small-molecule microarray, 635 nm fluorescence scan, primary screen (AID 1107).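 Note: mouse activin A protein probed at 4.33 µg/mL on printed slides; score merges bound-protein fluorescence near 667 nm with spot signal-to-noise.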 The following applies: INHBA, higher = more signal.
The test system of experiment [11] is Human papillomavirus type 1a protein E7 (residues 44-93). Kind of experiment: small molecules binding HPV E7 44-93 – biochemical, small-molecule microarray, residues 44-93, 635 nm fluorescence, primary screen (AID 1108).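 Note: E7 fragment applied at 1 µg/mL in TBST for 1 h at 4 C; score combines spot fluorescence with its signal to noise ratio.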 The following applies: fluorescence 635 nm, higher = more signal.
A short description of experiment [12]: hepatitis C replication reporter changes, two-sided – Huh7 cells, luciferase reporter, HCV replication inhibitor project, primary screen (AID 1109).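 Note: huh7 hepatoma cells harbouring a luciferase neomycin HCV replicon reporter; luciferase luminescence as measure of HCV replicon replication; test concentration not given here.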 As to conditions: Huh7 HCV replicon luciferase reporter, 48 h; higher = more signal.
The target of experiment [13] is Left-right determination factor 2 (Homo sapiens) (UniProt O00292). The experiment is described as follows: small molecules binding LEFTY2 protein – biochemical, small-molecule microarray, 635 nm fluorescence scan, primary screen (AID 1110). As to conditions: higher = more signal.
In experiment [14] the target is Calmodulin-1 (Homo sapiens) (UniProt P0DP23). Kind of experiment: small molecules binding calmodulin-1 with EGTA – biochemical, small-molecule microarray, Cy5-labelled CALM1, profiling panel (AID 1111).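 Note: labelled calmodulin applied in Tris saline Tween buffer holding calcium plus EGTA and DTT.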 The following applies: Cy5-CALM1 binding fluorescence, higher = more signal.
For experiment [15] the target is unchanged. The experiment is described as follows: small molecules binding Ca-loaded calmodulin-1 – biochemical, small-molecule microarray, Cy5-labelled CALM1, plus calcium, artefact control for SMM control-protein annotation, profiling panel (AID 1112).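 Note: score merges spot fluorescence with signal to noise from triplicate slides.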 The following applies: Cy5-CALM1 binding fluorescence, higher = more signal.
A short description of experiment [16]: probe aWnt5a binding to arrayed compounds – biochemical, biotinylated probe, 635/667 nm fluorescence, primary screen (AID 1113).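 Note: score merges 667 nm fluorescence intensity with signal-to-noise per printed feature.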 As to conditions: small-molecule microarray, higher = more signal.
The nature of experiment [17]: probe aShh binding to arrayed compounds – biochemical, biotinylated probe, 635/667 nm fluorescence, primary screen (AID 1114).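 Note: probe is biotin-labelled aShh protein from a stem cell growth factor screen; measures binding of labelled protein to compounds printed on the slide; score merges feature fluorescence at 667 nm with signal-to-noise.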 The following applies: small-molecule microarray, higher = more signal.
The nature of experiment [18]: probe aNog binding to arrayed compounds – biochemical, biotinylated probe, 635/667 nm fluorescence, primary screen (AID 1115).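 Note: probe is biotinylated aNog protein used at 0.15 µg/mL for 1 h at 4 C; z-score combines 667 nm fluorescence of each spot with its signal to noise.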 The following applies: small-molecule microarray, higher = more signal.
Experiment [19] addresses Torsin-1A-interacting protein 1 (Homo sapiens) (UniProt Q5JTV8). The experiment is described as follows: compound microarray binding of lysate hLAP1 – cell lysate, small-molecule microarray, COS7 lysate, 635/667 nm fluorescence, primary screen (AID 1116). As to conditions: 635 nm fluorescence, higher = more signal.
The target in experiment [20] is Alpha-bungarotoxin (Bungarus multicinctus) (UniProt P60615). Kind of experiment: compounds binding labelled alpha-BTX control protein – biochemical, small-molecule microarray, Alexa647 label, 635/667 nm fluorescence, artefact control for SMM control protein annotation, profiling panel (AID 1117). The following applies: alpha-BTX-A647 binding fluorescence, higher = more signal.

Active and inactive are the calls of the source.

Chain of Alpha-bungarotoxin (Bungarus multicinctus) (P60615 whole entry, looked up): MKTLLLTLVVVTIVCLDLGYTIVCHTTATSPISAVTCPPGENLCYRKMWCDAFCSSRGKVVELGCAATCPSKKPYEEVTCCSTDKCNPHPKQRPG
Chain of Fibroblast growth factor 10 (Homo sapiens) (O15520 whole entry, looked up): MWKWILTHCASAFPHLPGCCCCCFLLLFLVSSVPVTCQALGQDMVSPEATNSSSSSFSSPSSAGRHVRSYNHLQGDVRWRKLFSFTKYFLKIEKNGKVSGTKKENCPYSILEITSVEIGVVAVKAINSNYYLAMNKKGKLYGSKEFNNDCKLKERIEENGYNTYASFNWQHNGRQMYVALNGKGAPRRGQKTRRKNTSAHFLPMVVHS
Chain of Dickkopf-related protein 1 (Homo sapiens) (O94907 whole entry, looked up): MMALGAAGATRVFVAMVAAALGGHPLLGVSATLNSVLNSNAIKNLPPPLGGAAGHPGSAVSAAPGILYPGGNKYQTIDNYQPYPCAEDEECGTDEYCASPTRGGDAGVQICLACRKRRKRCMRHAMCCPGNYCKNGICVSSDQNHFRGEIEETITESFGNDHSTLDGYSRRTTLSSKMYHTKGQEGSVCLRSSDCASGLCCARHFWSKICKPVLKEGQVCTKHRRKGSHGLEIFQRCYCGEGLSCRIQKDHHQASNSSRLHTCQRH
Chain of Epidermal growth factor receptor (Homo sapiens) (P00533 whole entry, looked up): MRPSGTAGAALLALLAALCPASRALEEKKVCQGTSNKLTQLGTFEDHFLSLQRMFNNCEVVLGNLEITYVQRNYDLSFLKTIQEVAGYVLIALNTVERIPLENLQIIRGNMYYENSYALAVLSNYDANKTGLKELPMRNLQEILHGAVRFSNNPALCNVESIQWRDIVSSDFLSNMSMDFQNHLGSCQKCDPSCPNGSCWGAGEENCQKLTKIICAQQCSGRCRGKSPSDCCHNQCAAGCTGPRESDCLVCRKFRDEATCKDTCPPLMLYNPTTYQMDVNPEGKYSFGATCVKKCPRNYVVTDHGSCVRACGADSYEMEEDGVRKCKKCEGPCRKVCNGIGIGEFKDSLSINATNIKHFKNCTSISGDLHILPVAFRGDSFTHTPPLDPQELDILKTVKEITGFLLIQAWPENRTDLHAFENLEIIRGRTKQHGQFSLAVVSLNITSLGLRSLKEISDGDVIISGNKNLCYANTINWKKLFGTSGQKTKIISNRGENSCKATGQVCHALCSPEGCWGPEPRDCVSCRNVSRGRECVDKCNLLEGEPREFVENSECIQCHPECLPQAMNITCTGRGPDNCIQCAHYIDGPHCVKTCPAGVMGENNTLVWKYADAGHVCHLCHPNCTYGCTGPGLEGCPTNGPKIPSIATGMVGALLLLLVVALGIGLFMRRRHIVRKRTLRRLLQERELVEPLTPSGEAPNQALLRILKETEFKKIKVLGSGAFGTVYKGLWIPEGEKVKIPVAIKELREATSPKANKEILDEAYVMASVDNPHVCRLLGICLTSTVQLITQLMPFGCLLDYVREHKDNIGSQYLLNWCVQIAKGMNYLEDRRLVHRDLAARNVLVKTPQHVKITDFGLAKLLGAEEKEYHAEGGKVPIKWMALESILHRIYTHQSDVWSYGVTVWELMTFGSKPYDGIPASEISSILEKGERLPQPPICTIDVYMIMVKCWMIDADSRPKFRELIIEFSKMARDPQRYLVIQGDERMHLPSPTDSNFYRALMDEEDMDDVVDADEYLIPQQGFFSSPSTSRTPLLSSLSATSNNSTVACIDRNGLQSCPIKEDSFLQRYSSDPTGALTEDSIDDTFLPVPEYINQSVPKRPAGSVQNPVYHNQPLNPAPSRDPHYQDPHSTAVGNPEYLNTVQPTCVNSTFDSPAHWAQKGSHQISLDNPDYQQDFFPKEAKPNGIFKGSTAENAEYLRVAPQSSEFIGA
Chain of Follistatin-related protein 3 (Homo sapiens) (O95633 whole entry, looked up): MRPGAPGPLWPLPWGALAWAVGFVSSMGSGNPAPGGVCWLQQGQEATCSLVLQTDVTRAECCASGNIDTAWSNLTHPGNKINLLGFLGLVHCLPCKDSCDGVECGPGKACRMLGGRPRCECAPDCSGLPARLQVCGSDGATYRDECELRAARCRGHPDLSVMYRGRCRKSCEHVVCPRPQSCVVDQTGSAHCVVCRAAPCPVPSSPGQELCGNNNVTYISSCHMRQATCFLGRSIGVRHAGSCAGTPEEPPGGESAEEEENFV
Chain of Torsin-1A-interacting protein 1 (Homo sapiens) (Q5JTV8 whole entry, looked up): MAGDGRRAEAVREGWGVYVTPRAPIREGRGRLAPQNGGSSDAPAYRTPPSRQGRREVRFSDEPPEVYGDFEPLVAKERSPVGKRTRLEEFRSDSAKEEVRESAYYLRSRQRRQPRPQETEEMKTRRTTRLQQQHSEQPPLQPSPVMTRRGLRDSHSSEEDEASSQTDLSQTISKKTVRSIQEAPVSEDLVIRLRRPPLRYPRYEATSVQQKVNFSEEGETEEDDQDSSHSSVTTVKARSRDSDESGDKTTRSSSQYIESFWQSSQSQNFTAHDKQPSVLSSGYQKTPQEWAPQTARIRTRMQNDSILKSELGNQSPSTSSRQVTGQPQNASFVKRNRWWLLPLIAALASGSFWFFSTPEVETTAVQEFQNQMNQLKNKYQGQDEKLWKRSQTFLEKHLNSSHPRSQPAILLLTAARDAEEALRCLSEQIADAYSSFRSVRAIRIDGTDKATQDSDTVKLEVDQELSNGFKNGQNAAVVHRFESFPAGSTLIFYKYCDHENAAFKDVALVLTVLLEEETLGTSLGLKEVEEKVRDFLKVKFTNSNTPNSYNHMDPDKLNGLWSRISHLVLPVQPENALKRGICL
Chain of Left-right determination factor 2 (Homo sapiens) (O00292 whole entry, looked up): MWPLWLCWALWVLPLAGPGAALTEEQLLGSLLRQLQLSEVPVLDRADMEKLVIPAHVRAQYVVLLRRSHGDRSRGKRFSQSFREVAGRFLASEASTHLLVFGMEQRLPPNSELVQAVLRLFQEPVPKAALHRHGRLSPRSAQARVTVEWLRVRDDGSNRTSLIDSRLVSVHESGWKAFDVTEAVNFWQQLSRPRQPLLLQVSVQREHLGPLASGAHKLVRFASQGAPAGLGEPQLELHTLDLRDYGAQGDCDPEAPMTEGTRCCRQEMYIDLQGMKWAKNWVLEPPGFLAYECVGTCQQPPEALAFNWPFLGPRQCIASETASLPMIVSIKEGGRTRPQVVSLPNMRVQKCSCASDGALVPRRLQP

In the case of `C=CCOC(=O)[C@H]1[C@@H]2C(=O)O[C@@H](c3ccccc3)[C@@H](c3ccccc3)N2[C@@H](c2ccc(OCCOC(=O)[C@H]3C[C@H]4C(=O)N[C@@H](CCCCNC(C)=O)C(=O)N4[C@H]3c3cccc(OCCO)c3)cc2)[C@]12C(=O)Nc1ccc(I)cc12`, the composite z-score in experiment [1] was 1.14; in experiment [2], -0.886; in [3] it was -0.887; in experiment [5], 1.49; in [6], 0.677; in experiment [7], 0.463. Besides, the composite z-score was 1.43 in experiment [8]; 0.719 in experiment [9]; 0.0677 in experiment [10]; 1.42 in experiment [11]; 0.801 in [13]; -0.0021 in [14]. In addition, the composite z-score in experiment [15] was -0.451; in experiment [16] it was 0.0825; in experiment [17] it was -0.705; in experiment [18] it was -0.632; in [19], 0.339; in experiment [20], 0.975. In addition, the z-score in [4] was -1.5 (inactive); in experiment [12] it was -1.21.
Consider `COC(=O)C1N=C(c2ccc(OCCCO)cc2)N(c2ccccc2)O1` (stereo not given), for which the composite z-score in experiment [1] is 1.05; in [2], 0.947; in experiment [3] it was 1.11; in [5], 1.48; in [6], 1.22; in experiment [7] it was 0.172. The composite z-score in [8] was found to be 0.864; in experiment [9] it was 0.604; in [10], 0.453; in experiment [11] it was 0.154; in experiment [13], 0.681; in [14] it was 0.933. Further, the composite z-score was 0.576 in experiment [15]; -0.196 in [16]; -0.0681 in experiment [17]; 0.438 in [18]; 0.924 in [19]; 2.07 in [20]. In addition, the z-score in experiment [4] is -0.155 (inactive); in [12] it was -2.69.
Regarding `COc1ccc(C#Cc2ccc3c(c2)[C@]2(C(=O)N3)[C@H](C(=O)N3CCCCCCC3)[C@H]3C(=O)O[C@H](c4ccccc4)[C@H](c4ccccc4)N3[C@@H]2c2ccc(O)cc2)cc1`, the composite z-score in experiment [1] was determined as 1.57; in [2], 1.36; in experiment [3] it was 0.696; in experiment [5], 0.684; in experiment [6] it was 1.16; in [7], 0.427. Besides, the composite z-score came out at 1.2 in [8]; 0.608 in [9]; 0.85 in [10]; 0.871 in experiment [11]; 0.536 in experiment [13]; 1.51 in [14]. The composite z-score in experiment [15] turned out to be 0.426; in experiment [16], 0.19; in [17], 0.162; in experiment [18], 2.3; in [19], 2.85; in experiment [20], 1.22. Further, the z-score in [4] was -0.547 (inactive); in experiment [12], -0.764.
On to `COC(=O)C1=CC(CCCO)=CC(c2ccc(CN3CCCC3)cc2)N(Cc2cc3c(cc2Br)OCO3)C=C1C(=O)OC` (stereo not given), for which the composite z-score stood at 1.16 in experiment [1]; 1.12 in experiment [2]; 0.986 in [3]; 1.45 in experiment [5]; 0.636 in experiment [6]; 0.19 in experiment [7]. In addition, the composite z-score in experiment [8] was 1.46; in [9], 0.836; in experiment [10] it was 1.13; in experiment [11] it was 1.39; in experiment [13], 0.688; in [14] it was 1.9. For the same molecule, the composite z-score in [15] is 0.795; in experiment [16], 0.212; in experiment [17], 0.839; in experiment [18], -0.603; in experiment [19], 1.48; in experiment [20], 0.853. In addition, the z-score was -0.967 (inactive) in [4] and -0.803 in experiment [12].
In the case of `CN(C)C(=O)[C@@]1(Cc2ccccc2N=[N+]=[N-])N=C(c2ccc(OCCCO)cc2)O[C@H]1c1ccccc1`, the composite z-score in [1] is 1.36; in experiment [2] it was 0.605; in experiment [3], 1.35; in experiment [5], 0.607; in experiment [6] it was 1.22; in experiment [7] it was -0.103. Further, the composite z-score in [8] was 0.465; in experiment [9], -0.217; in experiment [10], 0.787; in [11] it was 0.0896; in [13], 0.123; in [14], 2.4. The composite z-score in [15] is 1.09; in experiment [16] it was 0.103; in [17], -0.0022; in [18], -0.743; in experiment [19], 1.32; in experiment [20], 2.17. Besides, the results for the z-score in experiment [4] and in experiment [12] were 0.22 (inactive) and -2.52, respectively.
For the molecule `COCC(=C=CC[C@@H](O)c1ccc(OCCO)cc1)CCO`, the composite z-score in experiment [1] is 1.67; in [2], -0.0695; in experiment [3] it was -0.113; in [5], 1.27; in experiment [6], -0.155; in experiment [7] it was -0.265. The composite z-score in experiment [8] is 0.409; in experiment [9], 0.299; in experiment [10], 0.892; in [11], 0.862; in experiment [13], -0.144; in experiment [14], -0.0954. The composite z-score was -0.102 in experiment [15]; -0.0643 in [16]; 0.0639 in [17]; -0.197 in experiment [18]; 0.506 in experiment [19]; 0.0305 in experiment [20]. Moreover, the z-score in experiment [4] is 1.12 (inactive); in experiment [12] it was -0.766.

Values taken from PubChem BioAssay.
